Measurements published in PubChem BioAssay (NCATS).
Values joined by “and” are separate entries in the source; they are usually repeats but may differ in a detail not shown here. Equal values may be shown once. Results filed as inconclusive are left out. Active and inactive are the calls of the source. Calls come from the whole dose curve; as a rule, active = well fitted curve in the direction sought with a large enough effect; inconclusive = small, poorly fitted or top-dose-only effect, or another doubt; inactive = no such curve, though single readings can be large; an effect the other way counts as inactive or inconclusive.

Key:
[1] = target: Glutathione peroxidase 1 (Homo sapiens) (UniProt P07203); assay: Primary qHTS Assay for Inhibitors of Recombinant Selenoprotein Glutathione Peroxidase 1 (GPX1) (AID 1845191); note: nearly all actives have a fitted effect of over 65% in size; for activity, negative = inhibition: % is set by controls: 0 for no effect and ±100 for the full control effect
Outline: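 10 nM GPX1 + cpd, 30 min RT; start w/ 1 mM GSH, 0.5 mM cumene hydroperoxide, 0.5 mM NADPH, 100 nM GR, 0.01% BSA; buffer 50 mM Tris-HCl pH 7.5, 2 mM EDTA, 150 mM NaCl; Fl 340/450, 0 & 15 min.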

[2] = target: Phospholipid hydroperoxide glutathione peroxidase GPX4 (Homo sapiens) (UniProt P36969); assay: Primary qHTS Assay for Inhibitors of Recombinant Selenoprotein Glutathione Peroxidase 4 (GPX4) (AID 1845192); note: nearly all actives have a fitted effect of over 65% in size; note: potency is the fitted concentration of half-maximal effect; for activity change, negative = inhibition: series mostly up to about 50 µM; % is set by controls: 0 for no effect and ±100 for the full control effect
Outline: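 NADPH consumption, followed by fluorescence at 340/450 nm between 0 and 15 min, reports GPX4 activity via coupled glutathione reductase (100 nM). Enzyme 200 nM was pre-exposed to compound 30 min; 0.5 mM cumene hydroperoxide and 1 mM GSH served as substrates.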

[3] = target: Luciferin 4-monooxygenase (Photinus pyralis) (UniProt P08659); assay: Primary firefly luciferase (FLuc) qHTS assay for identification of artifact compounds. (AID 1845220); note: nearly all actives have a fitted effect of over 60% in size;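 for activity change, negative = inhibition: series mostly up to about 54 µM; plate controls were DMSO vehicle for no effect and no enzyme for full effect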
Outline: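 Compounds sat 15 min at room temperature with 10 uM luciferin and 10 uM ATP (pH 7.6 Tris acetate). Firefly luciferase (10 nM final) was then added, and luminescence was read 5 min later. Data normalized to no-enzyme and DMSO controls were Hill-fitted.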

[4] = Primary fluorescence-based thiol-reactive (MSTI) qHTS assay for identification of artifact compounds. (AID 1845221); note: nearly all actives have a fitted effect of over 65% in size; note: potency is the fitted concentration of half-maximal effect;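 for activity change, negative = thiol reactive: series mostly up to about 54 µM; thiol-reactive compounds lower the probe fluorescence signal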
Outline: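 Probe: MSTI 4 uM, PBS pH 7.4, 2% DMSO. Incubation 1 h, RT, light-protected. Readout fluorescence 525/598 nm.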

[5] = tested on: Nanoluciferase (engineered Oplophorus gracilirostris luciferase); assay: Primary Nanoluciferase (NLuc) qHTS assay for identification of artifact compounds. (AID 1845222);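 note: series mostly up to about 54 µM; 0% = DMSO and -100% = no enzyme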
Outline: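 Luminescence from secreted NLuc (filtered, 1:55-diluted S16 cell medium) read 5 min after Nano-Glo substrate; compounds preincubated 15 min, RT. Hill fits of inhibition normalized to DMSO and no-enzyme.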

Chain of Glutathione peroxidase 1 (Homo sapiens) (P07203 whole entry, looked up): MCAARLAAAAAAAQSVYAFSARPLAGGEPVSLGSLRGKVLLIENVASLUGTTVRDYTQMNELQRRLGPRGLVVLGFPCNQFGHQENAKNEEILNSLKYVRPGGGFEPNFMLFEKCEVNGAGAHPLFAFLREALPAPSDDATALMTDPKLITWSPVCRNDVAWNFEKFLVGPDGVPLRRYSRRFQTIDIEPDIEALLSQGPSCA
Chain of Phospholipid hydroperoxide glutathione peroxidase GPX4 (Homo sapiens) (P36969 whole entry, looked up): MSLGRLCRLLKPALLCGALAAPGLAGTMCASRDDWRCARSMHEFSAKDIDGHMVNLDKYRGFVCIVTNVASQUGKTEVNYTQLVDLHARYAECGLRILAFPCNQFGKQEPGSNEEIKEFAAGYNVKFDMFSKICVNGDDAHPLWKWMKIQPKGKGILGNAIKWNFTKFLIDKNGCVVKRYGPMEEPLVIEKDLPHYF

O=S1(=O)CCN(Cc2cc(NCC3CCOCC3)c3[nH]c(-c4ccccc4)cc3c2)CC1
inactive: Potency [1] | Potency [2] | Potency [3] | Potency [5]
active: Potency [4] 1.19 µM

O=C(NCCCc1ccccc1)C1CCC(CNS(=O)(=O)c2cccc3nsnc23)CC1 (stereo not given)
inactive: Potency [1] | Potency [2] | Potency [3] | Potency [4] | Potency [5]

CC1CCC/C=C/C(=O)c2c(O)cc(O)cc2CC(=O)O1 (stereo not given)
inactive: Potency [1] | Potency [2] | Potency [3] | Potency [5]
active: Potency [4] 11.9 µM

COc1cc(O)c2c(c1)/C=C/C[C@H](O)[C@H](O)C(=O)/C=C\C[C@H](C)OC2=O
inactive: Potency [1] | Potency [2] | Potency [3] | Potency [4] | Potency [5]

CCNC1(C(N)=O)CN(c2nc(C)nc3c(-c4ccc(Cl)cc4)c(-c4ccccc4Cl)nn23)C1
inactive: Potency [1] | Potency [2] | Potency [3] | Potency [4] | Potency [5]

CO[C@@H]1CC(OC2CCC3(C)C(CCC45CCC(C6=CC(=O)OC6)C(C)(CCC43)C5=O)C2)O[C@H](C)[C@@H]1O[C@@H]1O[C@H](CO[C@@H]2O[C@H](CO)[C@@H](O)[C@H](O)[C@H]2O)[C@@H](O)[C@H](O)[C@H]1O (stereo not given in full)
inactive: Potency [1] | Potency [2] | activity change, negative = inhibition [3] -4.2% [at 11.6 µM] | activity change, negative = thiol reactive [4] -1.23% [at 11.5 µM] | activity, negative = inhibition [5] -1.95% [at 11.6 µM]

Cc1nnc(C[C@@H]2C=C(c3ccc(Cl)cc3)c3ccccc3-n3c(C)nnc32)o1
inactive: Potency [1] | Potency [2] | Potency [3] | Potency [4] | Potency [5]

CC1(C)CCCC2(C)C1C(=O)C=C(C(=O)O)C2(O)C(=O)O (stereo not given)
active: Potency [4] 9.47 µM
inactive: Potency [1] | Potency [2] | Potency [3] | Potency [5]

Cc1c[nH]c2ncnc(N3CCC(CN)(C(=O)Nc4cccc(OC(=O)N(C)C)c4)CC3)c12
inactive: Potency [1] | Potency [2] | Potency [3] | Potency [4] | Potency [5]

O=C(Nc1cc(C(F)(F)F)ccc1N1CCCCC1)c1ccncc1
inactive: Potency [1] | Potency [2] | Potency [3] | Potency [4] | Potency [5]

CC(=O)C1=CCC2C3CC=C4CC(O)CC(O)C4(C)C3C(O)CC12C (stereo not given)
inactive: Potency [1] | Potency [2] | Potency [3] | Potency [4] | Potency [5]

CN1CCN(C2CCN(C(=O)Nc3cc(Oc4ccc(NC(=O)C5(C(=O)Nc6ccc(F)cc6)CC5)c(F)c4)ccn3)CC2)CC1
inactive: Potency [1] | Potency [2] | Potency [3] | Potency [4] | Potency [5]

CC1(C)CC[C@]2(C(=O)O)CC[C@]3(C)C(=CCC4[C@@]5(C)C[C@@H](O)[C@H](O)[C@@](C)(CO)C5CC[C@]43C)[C@@H]2[C@@H]1O (stereo not given in full)
inactive: Potency [1] | Potency [2] | Potency [3] | Potency [5]
active: Potency [4] 10.3 µM

NC(N)=NC(=O)c1cnn(-c2cccc3ncccc23)c1C1CC1
inactive: Potency [1] | Potency [2] | Potency [3] | Potency [4] | Potency [5]

C=C(C)C1CC(O)C(C)C12CC(O)C1(C)OC1C2O (stereo not given)
inactive: Potency [1] | Potency [2] | Potency [3] | Potency [4] | Potency [5]

Cc1ccc(-c2ncccn2)c(C(=O)N2C[C@H](COc3ccc(F)cn3)CC[C@H]2C)c1
inactive: Potency [1] | Potency [2] | Potency [3] | Potency [4] | Potency [5]

CC(=O)O[C@@H]1CC[C@@]2(C)[C@H](CC[C@@H]3[C@@H]2C[C@H](OC(C)=O)[C@]2(C)[C@@H](C(C)=O)CC[C@@H]32)C1
inactive: Potency [1] | Potency [2] | Potency [3] | Potency [4] | Potency [5]

CCC/C=C\C=C/CCc1cc(O)c([C@@H]2O[C@H](CO)[C@@H](O)[C@H](O)[C@H]2O)c(O)c1C(=O)OC
inactive: Potency [1] | Potency [2] | Potency [3] | Potency [4] | Potency [5]

CC(=O)O[C@H]1[C@H](O)C[C@@]2(C)C(CC[C@]3(C)C2CC=C2C4CC(C)(C)CC[C@]4(C(=O)O)CC[C@]23C)C1(C)C (stereo not given in full)
inactive: Potency [1] | Potency [2] | Potency [3] | Potency [4] | Potency [5]

N#Cc1ccc(-c2ccc(S(=O)(=O)Nc3cccc(N)n3)cc2)cc1
inactive: Potency [1] | Potency [2] | Potency [3] | Potency [4] | Potency [5]

CC(C)=CCC[C@](C)(O[C@@H]1O[C@H](CO[C@@H]2OC[C@@H](O)[C@H](O)[C@H]2O)[C@@H](O)[C@H](O)[C@H]1O)[C@H]1CC[C@]2(C)[C@@H]1[C@H](O)C[C@@H]1[C@@]3(C)CC[C@H](O[C@@H]4O[C@H](CO)[C@@H](O)[C@H](O)[C@H]4O)C(C)(C)[C@@H]3CC[C@]12C
inactive: Potency [1] | Potency [2] | Potency [3] | Potency [4] | Potency [5]

COc1ccc2nccc(C(=O)CC[C@@H]3CCN(CC#Cc4cc(F)cc(F)c4F)C[C@@H]3C(=O)O)c2c1
inactive: Potency [1] | Potency [2] | Potency [3] | Potency [4] | Potency [5]

CN(C)C(=O)C(=O)c1cn(C)c2cc(Cl)c(C(=O)N3CCC(Cc4ccc(F)cc4)CC3)cc12
inactive: Potency [1] | Potency [2] | Potency [3] | Potency [4] | Potency [5]

COc1ccc(NC(=O)c2ccc(-c3ccc(C(=N)N)cc3C)cc2)cc1N1CCN(C)CC1
inactive: Potency [1] | Potency [2] | Potency [3] | Potency [4] | Potency [5]

COc1cc(CN(CCN)C(=O)c2cccs2)ccc1OCc1ccccc1
inactive: Potency [1] | Potency [2] | Potency [3] | Potency [4] | Potency [5]

COc1ccc(CN2CCN(C(=O)CCNC(=O)c3ccc(C(C)(C)C)cc3)CC2)cc1
inactive: Potency [1] | Potency [2] | Potency [3] | Potency [4] | Potency [5]

C[C@@H]1O[C@@H](O[C@H]2CC[C@@]3(C)C(CC[C@]4(C)C3CC=C3[C@@H]5CC(C)(C)CC[C@]5(C(=O)O[C@@H]5O[C@H](CO)[C@@H](O)[C@H](O)[C@H]5O)CC[C@]34C)[C@]2(C)CO)[C@H](O)[C@H](O[C@@H]2O[C@H](CO)[C@@H](O)[C@H](O)[C@H]2O)[C@H]1O (stereo not given in full)
inactive: Potency [1] | Potency [2] | outcome [3] inactive [at 11.6 µM] | activity change, negative = thiol reactive [4] 278% [at 11.5 µM] | activity, negative = inhibition [5] 2.95% [at 11.6 µM]

CNC(=O)COC(=O)N1CCC(CCc2ccc(Cl)cc2)CC1
inactive: Potency [1] | Potency [2] | Potency [3] | Potency [4] | Potency [5]

Cc1cc2c(cc1N1C(=O)c3cccc4c(CCCO)ccc(c34)C1=O)n(C)c(=O)n2C
inactive: Potency [1] | Potency [2] | Potency [3] | Potency [4] | Potency [5]

O=C(NCCCCN1CCN(c2cccc(Cl)c2Cl)CC1)c1cc2ccccc2s1
inactive: Potency [1] | Potency [2] | Potency [3] | Potency [4] | Potency [5]

Cc1nc(-c2cn3c(n2)-c2ccc(-c4cnn(C(C)(C)C(N)=O)c4)cc2OCC3)n(C(C)C)n1
active: Potency [2] 14.3 µM and 20.2 µM
inactive: Potency [1] | Potency [3] | Potency [4] | Potency [5]

C[C@@H](NC(=O)c1ccc(C#Cc2cccc(F)c2)cn1)C(C)(C)O
inactive: Potency [1] | Potency [2] | Potency [3] | Potency [4] | Potency [5]

CCc1cc(C(N)=O)ccc1-n1nc(C(C)C)c2c(-n3cnc(-c4cnn(C)c4)c3)ccnc21
inactive: Potency [1] | Potency [2] | Potency [3] | Potency [4] | Potency [5]

Nc1ncnc2c1c(-c1ccc(Oc3ccccc3)cc1)nn2[C@@H]1CCCNC1
inactive: Potency [1] | Potency [2] | Potency [3] | Potency [4] | Potency [5]

CN1CCN(c2ccc(OC(F)(F)F)c(Nc3ncc4c(n3)-c3c(c(C(N)=O)nn3CCO)CC4)c2)CC1
inactive: Potency [1] | Potency [2] | Potency [3] | Potency [4] | Potency [5]

CC(=O)OC1CC2(C)C(CCC(C)C23Cc2c(O)cc(CO)c(C=O)c2O3)C(C)(C)C1O (stereo not given)
inactive: Potency [1] | Potency [2] | Potency [3] | Potency [4] | Potency [5]

O=S(=O)(NCc1cccc2ccccc12)c1cc(Cl)c(Oc2cccc(N3CCNCC3)c2)s1
inactive: Potency [1] | Potency [2] | Potency [3] | Potency [4] | Potency [5]

CC(=O)OC/C(=C/C(=O)O)CC[C@@H]1C(C=O)=CC[C@@H]2C(C)(C)CCC[C@@]12C
inactive: Potency [1] | Potency [2] | Potency [3] | Potency [4] | Potency [5]

CC(=O)O[C@H]1CC(C)(C)CC2[C@]13CO[C@@]21CCC2[C@@]4(C)CC[C@H](O[C@@H]5OC[C@H](O[C@@H]6O[C@H](CO)[C@@H](O)[C@H](O)[C@H]6O[C@@H]6OC[C@@H](O[C@@H]7O[C@H](CO)[C@@H](O)[C@H](O)[C@H]7O)[C@H](O)[C@H]6O)[C@H](O)[C@H]5O[C@@H]5O[C@H](CO)[C@@H](O)[C@H](O)[C@H]5O)[C@@](C)(CO)C4CC[C@@]2(C)[C@]1(C)C[C@H]3O (stereo not given in full)
inactive: activity, negative = inhibition [1] 2.15% [at 9.52 µM] | activity change, negative = inhibition [2] 4.48% [at 9.73 µM] | activity change, negative = inhibition [3] 3.87% [at 11.6 µM] | activity change, negative = thiol reactive [4] 133% [at 11.5 µM] | activity, negative = inhibition [5] 2.8% [at 11.6 µM]
